Assay outcomes: PubChem, several laboratories
CYP2C9 inhib = blockers of cytochrome P450 2C9 activity – biochemical, luminescence, ADME assay, primary screen; P11712; CYP2C9 Supersomes, luciferin-H conversion; inhibition, % at 5 µM; 96,000 tested, 20% active;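 active = blocking of liver enzyme CYP2C9 beyond about 50% at 5 µM, limit read from the data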
Target sequence (P11712 whole entry, looked up): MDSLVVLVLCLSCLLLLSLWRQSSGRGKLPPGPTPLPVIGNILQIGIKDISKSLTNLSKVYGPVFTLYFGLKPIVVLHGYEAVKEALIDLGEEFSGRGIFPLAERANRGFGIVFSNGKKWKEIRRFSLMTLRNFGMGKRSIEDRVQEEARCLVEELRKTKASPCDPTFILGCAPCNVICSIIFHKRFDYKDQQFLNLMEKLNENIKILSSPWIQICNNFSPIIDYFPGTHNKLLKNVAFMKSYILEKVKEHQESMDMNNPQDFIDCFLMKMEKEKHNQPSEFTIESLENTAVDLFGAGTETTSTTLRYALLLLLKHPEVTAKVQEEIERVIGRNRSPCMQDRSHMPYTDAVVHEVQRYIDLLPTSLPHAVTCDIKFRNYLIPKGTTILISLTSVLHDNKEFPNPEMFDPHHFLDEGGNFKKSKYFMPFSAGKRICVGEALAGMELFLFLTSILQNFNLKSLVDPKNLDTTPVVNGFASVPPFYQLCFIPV
CYP2C9 act = human CYP2C9 activators, primary screen, biochemical, luminescence | Cytochrome P450 2C9 (Homo sapiens), P11712 | recombinant CYP2C9, luciferin-H conversion; active compounds read high; factor 1 = untreated enzyme, 0 = blocked | activation factor at 5 µM | 96,000 tested, 1.4% active;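 active = activation factor of 2 or more for CYP2C9 at a 5 µM dose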;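 also: 0 = sulfaphenazole-blocked wells and 1 = vehicle-only wells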
CYP2C19 inhib = blockers of cytochrome P450 2C19 activity – biochemical, luminescence, ADME assay, primary screen | P33261 | AID 778, 2007 | inhibition, % at 5 µM | CYP2C19 Supersomes, luciferin-H EGE luminescence, 30 min | 96,000 tested, 21% active;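 active = CYP2C19 inhibition above a set limit at 5 µM in the primary screen, cut at about 50% in these data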;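 also: plate controls were negative control wells for no effect and 2.5 mM tranylcypromine positive control for full effect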
CYP2C19 act = human CYP2C19 activators, primary screen, biochemical, luminescence | recombinant CYP2C19, luciferin-H EGE luminescence; active compounds read high; 0 = fully inhibited enzyme, 1 = untreated enzyme | activation factor at 5 µM | 96,000 tested, under 10 active | AID 1025, 2008;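 active = activation factor of at least 2 at 5 µM in the primary screen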;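 also: 0 = wells with 2.5 mM tranylcypromine and 1 = vehicle-only wells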
EphB4 ephrin blk = EphB4-ephrin-B2 interaction antagonists, primary screen, biochemical, TNYL-RAW peptide probe, fluorescence polarization | 97,000 tested, 0.15% active | EphB4 LBD / TNYL-RAW-Alexa532 peptide | AID 720, 2007 | inhibition, % at 7 µM;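 active = inhibition above the screen-wide mean inhibition plus 3 SD, cut at about 15% in these data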;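 also: 0% = DMSO wells and 100% = excess unlabeled TNYL-RAW peptide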
An asterisk follows results filed as active; nt = no result given. Most compounds without a hit are left out; they make up all but 27% or so of the library.

SMILES | CYP2C9 inhib | CYP2C9 act | CYP2C19 inhib | CYP2C19 act | EphB4 ephrin blk
COc1ccc(CNC(=O)c2csc(Cc3ccc(OC)cc3)n2)cc1 | 67* | 0.3 | 49 | 0.5 | 6
O=C(CC(=O)N/N=C/c1ccc(Cl)cc1Cl)NCc1ccccc1 | 44 | 0.6 | 55* | 0.4 | -2
COc1ccc(-c2cnc(N)nc2-c2ccc(OC)cc2O)cc1 | 19 | 0.8 | 28 | 0.7 | -17
CCOc1cccc(OCCCCN2CCCCC2)c1 | 12 | 0.9 | 12 | 0.9 | -3
Cc1nc2sc(C(c3cccs3)N3CCC(C(N)=O)CC3)c(O)n2n1 (stereo not drawn) | 26 | 0.7 | -8 | 1.1 | -4
CCn1cc(C(=O)OCc2ccc(F)cc2)c(=O)c2ccc(C)nc21 | 10 | 0.9 | 15 | 0.8 | 6
COc1ccc(CCNC(=O)c2ccc(CS(=O)(=O)c3ccc(C)cc3)o2)cc1OC | 83* | 0.2 | 18 | 0.8 | 7
CC(=O)C1=C(c2ccccc2)NC(=O)NC1c1ccccc1OCC(=O)NCc1ccccc1 (stereo not drawn) | 95* | 0.1 | 90* | 0.1 | 3
CCCCOc1ccc(S(=O)(=O)Nc2ccc(NC(C)=O)cc2)cc1 | nt | nt | nt | nt | -2
O=S(Cc1ccc(Br)cc1)Cc1nnc(SCc2c(Cl)cccc2Cl)n1-c1ccccc1 (stereo not drawn) | 80* | 0.2 | 88* | 0.1 | 0
CS(=O)(=O)Nc1ccccc1C(=O)N1CCN(c2ccccc2)CC1 | -1 | 1 | 71* | 0.3 | 3
Cc1cc(=O)[nH]c(SCC(=O)O)c1C#N | 11 | 0.9 | -8 | 1.1 | -1
Cc1cc2cc(CN(Cc3ccc4c(c3)OCO4)Cc3nnnn3C3CCCC3)c(=O)[nH]c2cc1C | 0 | 1 | 5 | 0.9 | 10
COc1ccccc1OCCCc1c(C)n[nH]c1C | 6 | 0.9 | 67* | 0.3 | -5
Cc1ccc(-n2c(CCc3ccccc3)nnc2SCC(=O)NCc2ccccc2)cc1C | 48 | 0.5 | 67* | 0.3 | -1
N#CCCn1c(SCC(=O)N2CCN(S(=O)(=O)c3ccccc3)CC2)nc2ccccc21 | 10 | 0.9 | -4 | 1 | -5
Cc1c(C(=O)NCC2COc3ccccc3O2)oc2ccc(S(=O)(=O)N(C)C3CCCCC3)cc12 (stereo not drawn) | 95* | 0 | 49 | 0.5 | 5
CCCCP(=O)(CCCC)Cc1ccccc1 | 4 | 1 | 0 | 1 | 8
O=C(NC1CCCCCCC1)c1ccc(S(=O)(=O)N2CCCC2)cc1 | 29 | 0.7 | 1 | 1 | -3
Cc1cccc(NC(=O)c2ccc(-n3ccnc3)nc2)c1 | 98* | 0 | 100* | 0 | 2
CCCOc1ccc(N2C(=O)CC(S/C(N)=N/N=C(\C)c3cccs3)C2=O)cc1 (stereo not drawn) | 27 | 0.7 | 6 | 0.9 | -9
O=C(NCC1CCCO1)c1cc(-c2ccncc2)nc2ccc(S(=O)(=O)N3CCOCC3)cc12 (stereo not drawn) | 70* | 0.3 | 72* | 0.3 | 0
COc1ccc(N2C(=O)CN=C2Nc2nc(C)cc(C)n2)cc1 | 2 | 1 | 4 | 1 | 1
Cc1cccc(NC(=O)CCNS(=O)(=O)c2cccc3nsnc23)c1 | 18 | 0.8 | 67* | 0.3 | nt
CCOC(=O)CCCc1sc(N)nc1-c1[nH]c(=O)[nH]c1C | -4 | 1 | -17 | 1.2 | -8
SMILES | CYP2C9 inhib | CYP2C9 act | CYP2C19 inhib | CYP2C19 act | EphB4 ephrin blk
Cc1ccc(O)c(-c2cc(C(F)(F)C(F)F)[nH]n2)c1 | 83* | 0.2 | 84* | 0.2 | 2
CCCCOc1ccc(CNC(=O)NS(=O)(=O)c2ccc(OCC(C)C)cc2)cc1 | 90* | 0.1 | 14 | 0.9 | -2
CCCN1CCC(N2CCN(c3ccccc3OC)CC2)CC1 | -21 | 1.2 | -17 | 1.2 | nt
Cc1cc(Nc2ccccc2)n(-c2ccc(Br)cc2)n1 | 97* | 0 | 90* | 0.1 | -1
O=C(Nc1ccccn1)c1cccs1 | -16 | 1.2 | -12 | 1.1 | 0
O=C(CN(c1ccc2c(c1)OCCO2)S(=O)(=O)c1ccccc1)NCC1CCCO1 (stereo not drawn) | 77* | 0.2 | 35 | 0.6 | 2
Cc1nn(Cc2ccccc2Cl)c(C)c1NC(=O)/C=C/c1cnn(C)c1 | 38 | 0.6 | -2 | 1 | -4
N#CC(C(=O)OC1CCCCC1)c1nc2ccccc2nc1N1CCOCC1 (stereo not drawn) | 10 | 0.9 | 6 | 0.9 | -5
O=C(CCC(=O)N(CC(=O)NC1CCCC1)C1CCCC1)Nc1ccccn1 | 13 | 0.9 | 24 | 0.8 | -3
CCCN(CCC)S(=O)(=O)c1ccc(NC(=O)Cc2cccs2)cc1 | 84* | 0.2 | 50* | 0.5 | -2
Cc1ccccc1NC(=O)CSc1nc2ccccc2o1 | 10 | 0.9 | 59* | 0.4 | -2
CCC(=O)Nc1ccccc1C(=O)OCC(=O)c1ccc2ccccc2c1 | 69* | 0.3 | 90* | 0.1 | -1
COc1ccccc1-c1nc(S(=O)(=O)c2ccc(Cl)cc2)c(N(C)C)o1 | -29 | 1.3 | -15 | 1.1 | -14
O=C(CN(C(=O)CNC(=O)c1ccco1)c1ccc2c(c1)OCO2)NC1CCCCC1 | 95* | 0 | 73* | 0.3 | -5
Cc1cc(N2CCOCC2)cc(C)[n+]1[O-] | 7 | 0.9 | 2 | 1 | -6
CCOC(=O)c1c(C)c(C(=O)NCc2cccnc2)c(C)n1CC | 60* | 0.4 | 70* | 0.3 | nt
O=C(Nc1ccc(N2CCOCC2)cc1)c1ccc2nc(-c3ccco3)c(-c3ccco3)nc2c1 | 16 | 0.8 | 8 | 0.9 | 6
CC(=O)Oc1ccc(NC(=O)CSc2ccccc2)cc1 | 53* | 0.5 | 69* | 0.3 | 2
CC(=O)SCCC(=O)Nc1ccccc1 | 31 | 0.7 | 48 | 0.5 | 1
O=C(c1n[nH]c(=O)c2ccccc12)N1CCN(C2c3ccccc3-c3ccccc32)CC1 | 64* | 0.4 | 68* | 0.3 | -2
Cc1ccc(C(=O)c2coc3c2C(=O)C(=O)c2ccccc2-3)cc1 | 72* | 0.3 | 46 | 0.5 | -8
O=C(c1ccncc1)c1ccc(NS(=O)(=O)c2ccc(Br)s2)cc1 | 99* | 0 | 5 | 0.9 | -7
CC(=O)O/N=C(/C)c1ncc(C(F)(F)F)cc1N1CCOCC1 | 15 | 0.9 | 8 | 0.9 | 8
CCn1nnnc1SCC(=O)NCc1ccc2c(c1)OCO2 | nt | nt | nt | nt | -3
COCc1nnc(SCC(=O)Nc2cccc(Cl)c2C)n1-c1ccccc1 | 18 | 0.8 | 84* | 0.2 | -1
CC(C)[C@H](NC(=O)Nc1cccc(C(F)(F)F)c1)C(=O)O | -7 | 1.1 | -3 | 1 | -3
OC(COc1ccccc1)CN1CCOCC1 (stereo not drawn) | nt | nt | nt | nt | -5
CCc1ccccc1S(=O)(=O)Cc1ccc(C(=O)N2CCN(c3ccccc3OC)CC2)o1 | 96* | 0 | 91* | 0.1 | -1
COCCNCCOc1ccccc1-c1ccccc1 | 13 | 0.9 | 59* | 0.4 | 5
Cc1cccc(CCNC(=O)C2CCN(S(=O)(=O)c3c(C)noc3C)CC2)c1 | 4 | 1 | 7 | 0.9 | 4
